Reference: PubChem BioAssay AID1851 (National Center for Advancing Translational Sciences (NCATS), 2009)
Screen size: about 16,000 compounds; about 5,700 (36%) were called active. Not shown: some 24% with an inconclusive outcome. This is one part of the list. A number with no mark means an inactive call. Calls follow the shape of the dose curve; as a rule, active = well fitted curve in the direction sought with a large enough effect; inconclusive = small, poorly fitted or top-dose-only effect, or effect the other way; inactive = no such curve, though single readings can be large or run the other way.

Target: Cytochrome P450 1A2 (Homo sapiens) (UniProt P05177)
Sequence (P05177 whole entry, looked up): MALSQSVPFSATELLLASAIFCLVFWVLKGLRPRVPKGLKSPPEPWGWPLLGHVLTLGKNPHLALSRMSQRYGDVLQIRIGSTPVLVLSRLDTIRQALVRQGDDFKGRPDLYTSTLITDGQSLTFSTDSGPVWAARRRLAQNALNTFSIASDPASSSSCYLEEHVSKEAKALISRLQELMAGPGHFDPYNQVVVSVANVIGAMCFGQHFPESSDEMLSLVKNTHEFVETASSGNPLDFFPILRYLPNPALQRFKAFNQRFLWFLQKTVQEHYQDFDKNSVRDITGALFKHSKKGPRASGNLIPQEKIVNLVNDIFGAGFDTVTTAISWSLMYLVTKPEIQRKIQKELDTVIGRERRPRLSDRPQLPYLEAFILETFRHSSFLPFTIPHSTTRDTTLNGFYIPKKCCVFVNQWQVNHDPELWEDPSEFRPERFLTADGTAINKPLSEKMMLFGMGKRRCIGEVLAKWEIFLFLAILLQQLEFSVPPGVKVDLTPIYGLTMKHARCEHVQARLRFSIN
Experiment: Cytochrome panel assay with activity outcomes
Conditions: recombinant CYP, pro-luciferin dealkylation, luminescence, p450-cyp1a2; series mostly up to 57.1 µM; activity, negative = inhibition: at the top concentration
% is scaled to controls: 0 for no effect and ±100 for the full control effect.

SMILES | activity, negative = inhibition | AC50
COc1cccc(OCc2nnc(SCC(=O)NCc3ccco3)n2C)c1 |  | inactive
CCc1nc2c(c(SC)nn2-c2ccccc2)c(N)c1C(=O)OC |  | 0.631 µM (active)
COc1ccc(N2C(=O)CSC2c2cccc(F)c2)c(OC)c1 (stereo not drawn) | -16.7% | 
COc1cccc(NC(=S)NNC(=O)C(C)n2nc(C)c([N+](=O)[O-])c2C)c1 (stereo not drawn) | -23.7% | 
CC(C)C12CN3CC(C(C)C)(CN(C1)C3c1ccco1)C2=O (stereo not drawn) | 11% | 
O=C(O/N=C\c1ccc(N2CCCCC2)c([N+](=O)[O-])c1)c1c(F)cccc1F |  | 0.708 µM (active)
CC(C)(C)NC(=S)Nc1ccc(Nc2ccccc2)cc1 |  | 14.1 µM (active)
COc1cccc(C(=O)n2c(SC)nc3cc4c(cc32)OCCO4)c1 |  | 5.01 µM (active)
CC(C)(C)c1ccccc1OCCN1CCCC1 |  | 15.8 µM (active)
C/C=C\C1=C(CO)[C@H](O)[C@H]2OC2[C@@H]1O (stereo partly drawn) | -5.28% [at 11.4 µM] | 
CSc1cccc(NC(=O)Nc2ccc(Cl)cc2)c1 |  | 5.01 µM (active)
COC(=O)N1CCC2(CC1)CCN(c1ccccn1)CC2 | 2.64% | 
COc1ccc(C(C(=O)NC2CCCC2)N(C(=O)c2snc(-c3ccc(F)cc3)c2N)c2ccccc2)cc1 (stereo not drawn) | 2.42% | 
Cn1cc(C(=O)OCC2CCN(CCNS(C)(=O)=O)CC2)c2ccccc21 |  | 15.8 µM (active)
N[C@@H]1[C@@H]2[C@@H]3C[C@H]4N(CC[C@@]14C(=O)C(=O)O)CC3=CCO[C@@H]2CC(=O)O | -16.1% [at 11.4 µM] | 
Cc1cc(-c2n[nH]c(=S)o2)c(C)n1-c1ccccc1 |  | 14.1 µM (active)
CC(=O)N1CCC(=O)N(C(C)C)c2ccccc21 | -11.8% | 
CN1CC[C@@]2(CCCN(C(=O)c3cc(C(F)(F)F)cc(C(F)(F)F)c3)C2)C1 | -5.26% | 
COc1ccc(/C=C(/NC(C)=O)C(=O)O)cc1 | -26.8% | 
Cc1ccc(S(=O)(=O)NC(=O)OC23COCN2COC3)cc1 | 7.51% [at 11.4 µM] | 
O=C(c1cc(C(F)(F)F)cc(C(F)(F)F)c1)N1CCC2(CC1)CN(c1ccncc1)C2 | 3.89% | 
Cc1cc2nc(SCCOC(=O)Nc3ccc(Cl)cc3)nc(C)c2cc1C |  | 1.41 µM (active)

SMILES | activity, negative = inhibition | AC50
CCCCN1C(=O)CCC(C(=O)O)C1c1ccccc1 (stereo not drawn) | -2.61% | 
N#CCCSC(=S)[C@H]1CCCC1=N |  | 3.16 µM (active)
FC(F)(F)c1ccccc1-c1cncnc1NCCc1cnc[nH]1 |  | 6.31 µM (active)
NC(=O)C[C@H](N)C(N)=O | -6.74% [at 11.4 µM] | 
Oc1c(Br)cc(CN(Cc2cc(Br)c(O)c(Br)c2)C2CCCCC2)cc1Br | -5.68% [at 2.29 µM] | 
O=c1cnc2cnc(Oc3ccccc3)nc2n1CCc1ccccc1 |  | 3.16 µM (active)
O=Nc1ccc(NOC(=O)c2ccc(Br)cc2)cc1 | -15.1% | 
CC1CCC(C(=O)O)([C@H](Br)C(=O)O)CC1 (stereo partly drawn) | -8.77% [at 11.4 µM] | 
Cc1ccc(C)c(NC(=O)Cn2nnc(C(=O)NCc3cccs3)c2N)c1 | 1.98% | 
c1cncc(-c2ccc3ncnc(NCCN4CCOCC4)c3c2)c1 |  | 1 µM (active)
O=C1N=C(N2CCOCC2)S/C1=C/c1cccs1 |  | 5.62 µM (active)
CCC1CC2CC(NC(C)=O)C1C2 (stereo not drawn) | -1.77% | 
CCOCCCNC(=O)CCS(=O)(=O)Cc1ccc(C)cc1 | -7.44% | 
CN1CCN(CCCBr)CC1 | -20.9% [at 11.4 µM] | 
CN(Cc1ccco1)c1ncnc2ccc(-c3cccc(NS(C)(=O)=O)c3)cc12 |  | 0.398 µM (active)
O=C1C2Sc3[nH]c(=O)sc3C(c3ccccc3)C2C(=O)N1c1ccccc1 (stereo not drawn) | -9.7% | 
Cc1cc2cc3c(C)cc(=O)oc3c(C)c2o1 |  | 1 µM (active)
N#C/C(=C\c1cc(Cl)cc(Cl)c1O)C(=O)NC1CCCCC1 |  | 5.01 µM (active)
Cc1nn(CC(=O)NCc2ccccc2)c(C)c1[N+](=O)[O-] | -4.08% | 
C#CCCCO/N=C1/C[C@@H](O)[C@@H](O)[C@@H]2[C@H]3C(=O)N(c4ccc(F)cc4F)C(=O)[C@@H]3CC[C@@H]12 | 5.29% [at 11.4 µM] | 
CN1CCCC2(CCN(C(=O)c3cccn3C)CC2)C1 | -19.9% | 
COc1ccc(NC(=O)CSc2nnc(Cc3cccn3C)n2CCc2ccccc2)c(OC)c1 | -35.8% | 

SMILES | activity, negative = inhibition | AC50
CC(=O)N=c1sc(S(N)(=O)=O)nn1C | -3.09% [at 25.6 µM] | 
COc1ccccc1CN1CC[C@@]2(CCCN(C(=O)c3cccn3C)C2)C1 | 2.49% | 
Cn1c(=S)c2[nH]c(SCCN3CCCC3)nc2n(C)c1=O | -29.7% [at 2.29 µM] | 
CCCn1c(-c2cccs2)nc2nc3ccccc3nc21 |  | 1.78 µM (active)
Cc1ccc(C(=O)N2CCN(C3c4cccc5cccc(c45)C3NS(=O)(=O)c3ccccc3)CC2)cc1 (stereo not drawn) | -17.6% | 
O=C(O)[C@H]([C@H]1NCCS1)N1Cc2ccccc2C1 | -13.4% [at 2.29 µM] | 
CO/N=C\C[C@@H]1C=C[C@H](OC(C)=O)[C@H](COC(C)=O)O1 | -9.17% [at 11.4 µM] | 
COC(=O)c1cc(NC(=O)N2c3ccccc3Sc3ccccc32)cc(C(=O)OC)c1 |  | 3.16 µM (active)
C=CCN1C(=NC(=O)CC)SC2CS(=O)(=O)CC21 (stereo not drawn) | -14% | 
CN1CCN(CC(=O)N2c3ccccc3Sc3cc4ccccc4cc32)CC1 | -21.6% [at 2.29 µM] | 
Cc1ccc(NC(=O)/C(=C\c2ccc([N+](=O)[O-])cc2)NC(=O)c2ccccc2)cc1 | -11% | 
CC(CCc1ccccc1)NC(=O)/C=C/c1ccccc1 (stereo not drawn) |  | 12.6 µM (active)
C[C@]1(c2ccccc2)O[C@@H]2C[C@@H]3[C@@H]4CCC5=CC(=O)C=C[C@@]5(C)[C@]4(F)[C@H](O)C[C@]3(C)[C@@]2(C(=O)CO)O1 | -16.4% [at 2.29 µM] | 
Fc1ccc(C(OCCCc2cnc[nH]2)c2ccc(F)cc2)cc1 |  | 0.1 µM (active)
C[C@@H]1OC2C3=C(C(=O)[C@H]4O[C@@H]4[C@H]3O)[C@@H]1[C@H]1[C@H](C)OC=C3[C@H](O)[C@H]4O[C@H]4/C(=N\OCc4ccccc4)[C@@]321 | -13.5% [at 11.4 µM] | 
CSc1nnc(-c2cc3c(-c4ccccc4)nn(C)c3s2)n1C |  | 0.501 µM (active)
Cc1nn2c3c(cnc2c1-c1ccccc1)C(=O)CC(c1ccccc1)C3 (stereo not drawn) |  | 3.16 µM (active)
C=CCCC(=O)Nc1nc(C)c(-c2csc(Nc3ccc(Cl)cc3)n2)s1 |  | 5.01 µM (active)
Cn1cccc1C(=O)N1CCC2(CCCN(c3ccc(-c4ccccc4)cc3)C2)CC1 |  | 15.8 µM (active)
O=C(Nc1ccccc1[N+](=O)[O-])C1C(c2ccccc2)=C1c1ccccc1 | -16.5% | 
COC(=O)CNC(=O)CCCCC(=O)NCC(=O)OC | 5.92% | 
C[C@@H]1CCC[C@H](C)N1NC(=O)c1ccc(Cl)c(S(N)(=O)=O)c1 | -0.756% [at 25.6 µM] | 

SMILES | activity, negative = inhibition | AC50
Cc1cc2ccccc2n1CCNC(=O)c1ccccc1 |  | 4.47 µM (active)
Cc1ccc(NC(=O)c2cc(NC(=O)CCC(=O)O)ccc2N2CCCCC2)cc1 | -14.5% | 
Cc1nc2ccc3nc(NC(=O)c4ccc(S(=O)(=O)N5CCOCC5)cc4)sc3c2s1 | -11.7% | 
COCCn1c(=O)cnc2cnc(Oc3ccccc3)nc21 |  | 15.8 µM (active)
CS(=O)(=O)c1nc(-c2ccccc2)cc(-c2ccccc2)c1C#N |  | 0.891 µM (active)
COc1cccc(-c2nc(NC3CCNCC3)c3ccccc3n2)c1 |  | 12.6 µM (active)
O=C(O)[C@@H]1[C@@H](C(=O)NCc2ccccn2)[C@@H]2C=C[C@@H]1O2 | -0.104% [at 2.29 µM] | 
CCc1nnc(NC(=O)CSc2nc(C3CCCCC3)nc3ccccc23)s1 | -11.1% | 
CN(C)c1ccc(-c2nc(N(C)Cc3ccco3)c3ccccc3n2)cc1 |  | 0.631 µM (active)
CCCC(C(=O)OCCN(CC)CC)(c1ccccc1)c1ccccc1 | -7.7% | 
Cc1ccc(C(=O)NC(=S)Nc2cc(-c3nc4ccccc4s3)ccc2C)cc1 | -18.7% | 
COC(=O)CSc1ccc2nnc(-c3ccc(F)cc3)n2n1 |  | 1.58 µM (active)
C=CCOc1cccc(CNn2cn[nH]c2=S)c1 |  | 3.16 µM (active)
CC(=O)NCCNc1nc(-c2ccccc2C)nc2ccccc12 |  | 6.31 µM (active)
CCNC(=O)NC1(C(=O)Nc2ccc3c(c2)OCCO3)CCCCC1 | 15.2% | 
O=C(COc1ccccc1Cl)Nc1cc(Cl)ccc1Oc1ccccc1 |  | 2.51 µM (active)
Cc1c(/N=C/c2ccco2)n(Cc2ccccc2)c2ccccc12 |  | 1.12 µM (active)
O=C(OC(C(=O)O)C(OC(=O)c1ccccc1)C(=O)NCc1ccccc1)c1ccccc1 (stereo not drawn) | 5% | 
CCOc1ccc(CCNC(=O)C2CCN(S(=O)(=O)CC)CC2)cc1OCC | -18.3% | 
COc1ccc2c(c1)c(CC(=O)O)c(C)n2Cc1ccc(Cl)cc1 |  | 31.6 µM (active)
CC1(C)Oc2ccc(NC(=O)c3ccco3)cc2O1 |  | 5.01 µM (active)
Fc1ccc2nc(Nc3nc4c(s3)CCCC4)sc2c1 |  | 1.58 µM (active)
